Each structure is given as a SMILES string. About 83,000 compounds went through this panel and 20% of them were active in at least one assay; those are over-represented in the sample as a whole.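 Cell lines were cultured in 96-well plates, exposed to a single compound concentration, and assessed for percent growth 48 hours later.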 Values without a mark were called inactive. Activity calls are given as the source filed them. The calls were made as follows: active = growth percent below 10; inactive = the rest.

Test systems include NCI-H23 lung; NCI-H226 lung; NCI-H322M lung; HOP-62 NSCLC; NCI-H460 lung; HOP-92 NSCLC; NCI-H522 lung; A549/ATCC NSCLC; 786-0 renal; COLO 205 colon; DU-145 prostate; K-562 leukemia; MALME-3M melanoma; MDA-MB-231 breast; RXF 393 renal; SF-268 CNS; SF-295 CNS; SF-539 CNS; UACC-257 melanoma; M14 melanoma.
What all share (assay): NCI-60 one-dose screen, 48 h (100 = growth as untreated, 0 = no growth, -100 = all killed)
Holding throughout (settings): 10 µM

Consider `Cc1ccc2c(c1)-c1cc(C)nn1-c1ccc(C#N)cc1O2`, for which the growth in the experiment with NCI-H23 lung was 78.2%; in the experiment with NCI-H226 lung, 75.4%; in the experiment with NCI-H322M lung, 81.5%; in the experiment on HOP-62 NSCLC, 51.6%; in the experiment on NCI-H460 lung, 60.5%; in the experiment with HOP-92 NSCLC, 69.1%. Besides, the growth in the experiment with NCI-H522 lung was 15.2%; with A549/ATCC NSCLC, 51.6%; with 786-0 renal, 86.4%; in the experiment on COLO 205 colon, 66.3%; with DU-145 prostate, 98.7%; in the experiment with K-562 leukemia it was 19.7%. The growth in the experiment with MALME-3M melanoma was 76.1%; in the experiment with MDA-MB-231 breast it was 61%; in the experiment with RXF 393 renal it was 65%; with SF-268 CNS, 74.4%; in the experiment on SF-295 CNS, 67.2%; with SF-539 CNS, 69.1%. Also, the growth was 78.4% in the experiment on UACC-257 melanoma and 40% in the experiment with M14 melanoma.

For the molecule `CCNC1(NC#N)CCCCC1`, the growth was 102% in the experiment with NCI-H23 lung; 95.6% in the experiment on NCI-H226 lung; 113% with NCI-H322M lung; 109% in the experiment with HOP-62 NSCLC; 113% in the experiment on NCI-H460 lung; 85% in the experiment with HOP-92 NSCLC. For the same molecule, the growth in the experiment with NCI-H522 lung is 123%; in the experiment with A549/ATCC NSCLC it was 91.4%; with 786-0 renal, 100%; with COLO 205 colon it was 111%; in the experiment with DU-145 prostate, 123%; in the experiment on K-562 leukemia it was 115%. For the same molecule, the growth was 113% with MALME-3M melanoma; 107% with MDA-MB-231 breast; 108% with RXF 393 renal; 112% in the experiment with SF-268 CNS; 97.7% with SF-295 CNS; 105% in the experiment with SF-539 CNS. For the same molecule, the growth is 85.1% with UACC-257 melanoma and 99% with M14 melanoma.

Regarding `COc1ccc(CSc2nc3cc(OC)c(OC)cc3c(=O)n2-c2ccc(OC)cc2OC)cc1`, the growth is 78.3% in the experiment on NCI-H23 lung; 78.4% in the experiment on NCI-H226 lung; 80.6% in the experiment with NCI-H322M lung; 101% with HOP-62 NSCLC; 90.6% in the experiment with NCI-H460 lung; 75.5% in the experiment with HOP-92 NSCLC. The growth with NCI-H522 lung is 68.6%; in the experiment on A549/ATCC NSCLC, 80.8%; in the experiment with 786-0 renal it was 95.7%; in the experiment on COLO 205 colon, 101%; in the experiment with DU-145 prostate it was 97.7%; in the experiment with K-562 leukemia, 87.1%. Further, the growth was 82.6% in the experiment on MALME-3M melanoma; 75.4% in the experiment with MDA-MB-231 breast; 75.5% in the experiment on RXF 393 renal; 86.4% in the experiment with SF-268 CNS; 89.6% in the experiment on SF-295 CNS; 96.8% in the experiment on SF-539 CNS. Also, the figures for the growth in the experiment with UACC-257 melanoma and with M14 melanoma were 93.4% and 97%, respectively.

For the molecule `Cc1noc(C)c1-c1ccc2nc(NC(=O)[C@H]3CCN(C#N)C3)cn2c1`, the growth in the experiment with NCI-H23 lung was 76.1%; in the experiment with NCI-H226 lung, 91.1%; in the experiment with NCI-H322M lung it was 99.3%; in the experiment with HOP-62 NSCLC it was 92.8%; in the experiment with NCI-H460 lung, 98.7%; in the experiment on HOP-92 NSCLC it was 67.3%. The growth with NCI-H522 lung is 25.2%; in the experiment on A549/ATCC NSCLC, 94.6%; with 786-0 renal it was 78.6%; in the experiment on COLO 205 colon it was 82.6%; in the experiment with DU-145 prostate it was 89.7%; in the experiment with K-562 leukemia, 40.5%. Moreover, the growth in the experiment with MALME-3M melanoma is 75.6%; in the experiment with MDA-MB-231 breast, 68.2%; with RXF 393 renal, 83.4%; with SF-268 CNS, 91.3%; in the experiment with SF-295 CNS, 97%; with SF-539 CNS it was 82.3%. Moreover, the values for the growth in the experiment on UACC-257 melanoma and in the experiment with M14 melanoma were 82.1% and 77.9%, respectively.

Consider `COc1cc(C(=O)n2nc(N)c3c(C)cc(C)nc32)cc(OC)c1OC`, for which the growth with NCI-H23 lung was 88.8%; in the experiment with NCI-H226 lung, 92.1%; in the experiment with NCI-H322M lung, 88.6%; in the experiment on HOP-62 NSCLC, 79.3%; with NCI-H460 lung it was 89.9%; with HOP-92 NSCLC, 93.5%. Further, the growth is 41% in the experiment on NCI-H522 lung; 55.7% in the experiment with A549/ATCC NSCLC; 90.4% in the experiment on 786-0 renal; 67.6% with COLO 205 colon; 93.3% in the experiment on DU-145 prostate; 18.2% in the experiment with K-562 leukemia. For the same molecule, the growth is 89% with MALME-3M melanoma; 87.7% in the experiment with MDA-MB-231 breast; 83.2% with RXF 393 renal; 79.1% in the experiment with SF-268 CNS; 75.9% in the experiment on SF-295 CNS; 64.6% in the experiment on SF-539 CNS. For the same molecule, the growth with UACC-257 melanoma was 90.9%; with M14 melanoma, 80.2%.

As for `O=c1ccc2nc(-c3ccccc3)nn(-c3ccccc3)c-2c1`, the growth in the experiment on NCI-H23 lung was 54.4%; with NCI-H226 lung it was 68.1%; with NCI-H322M lung it was 88.2%; with HOP-62 NSCLC it was 69.5%; in the experiment with NCI-H460 lung, 81.4%; in the experiment on HOP-92 NSCLC, -33% (active). In addition, the growth was -90.5% (active) with NCI-H522 lung; 73.7% in the experiment on A549/ATCC NSCLC; 48.6% with 786-0 renal; -78.8% (active) in the experiment with COLO 205 colon; -95.4% (active) with DU-145 prostate; -39% (active) in the experiment with K-562 leukemia. Moreover, the growth in the experiment with MALME-3M melanoma was -92.5% (active); in the experiment with MDA-MB-231 breast, 76.3%; with RXF 393 renal, -92.8% (active); in the experiment on SF-268 CNS it was 70.5%; in the experiment on SF-295 CNS, 23.9%; in the experiment with SF-539 CNS it was 105%. Moreover, the growth is -97.3% (active) in the experiment with UACC-257 melanoma and 51.2% in the experiment on M14 melanoma.

Regarding `COc1ccccc1NC1=C(N2CCCCC2)C(=O)c2ccccc2C1=O`, the growth is 98.7% with NCI-H23 lung; 84.5% in the experiment on NCI-H226 lung; 80.9% in the experiment on NCI-H322M lung; 98.8% with HOP-62 NSCLC; 87.9% with NCI-H460 lung; 57.9% with HOP-92 NSCLC. The growth in the experiment on NCI-H522 lung is 82.5%; in the experiment with A549/ATCC NSCLC, 74.4%; in the experiment on 786-0 renal, 87.5%; in the experiment with COLO 205 colon it was 92.3%; in the experiment with DU-145 prostate it was 105%; with K-562 leukemia it was 75.5%. Besides, the growth in the experiment on MALME-3M melanoma was 96.9%; in the experiment on MDA-MB-231 breast it was 83%; with RXF 393 renal, 67.1%; in the experiment with SF-268 CNS, 88.8%; with SF-295 CNS it was 67.1%; in the experiment with SF-539 CNS, 93.6%. The growth was 76.7% in the experiment on UACC-257 melanoma and 89.9% in the experiment on M14 melanoma.
